ssDAF-12 act: S. stercoralis DAF-12 nuclear receptor activators, primary screen, cell-based, luminescence, HEK293, GRIP1 co-expression, lit1-tk-luc | AID 652126, 2013 | HEK293 ssDAF-12/GRIP1 lit1-tk-luc reporter; % of 3 µM dafachronic acid response | activation, % at 6.8 µM | 1% of 370,000 active | Nuclear hormone receptor DAF-12 (Strongyloides stercoralis);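 active means activation above the mean over all tested compounds plus 3 SD, cut at about 0.9% in these data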
AHR act: AHR activators, primary screen, cell-based, luminescence, luciferase reporter, human; Aryl hydrocarbon receptor (Homo sapiens), P35869; AHR-responsive luciferase reporter cells; activation, % at 5 µM; 2.5% of 320,000 active; AID 2796, 2010; in the data active means activation above about 47%
DAX1 inh-1: DAX1 (NR0B1) inhibitors, primary screen, cell-based, HEK293, Gal4-DAX1, luciferase luminescence; Nuclear receptor subfamily 0 group B member 1 (Homo sapiens), P51843; HEK293 Gal4-DAX1 luciferase reporter; inhibition, % at 6.75 µM; 0.99% of 340,000 active; AID 504766, 2011;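 active means inhibition above the mean over all tested compounds plus 3 SD, cut at about 4.2% in these data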;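 further: inhibition shows as a rise in luminescence from relieved DAX1 repression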
Target sequence (P51843 207-470 limits assumed): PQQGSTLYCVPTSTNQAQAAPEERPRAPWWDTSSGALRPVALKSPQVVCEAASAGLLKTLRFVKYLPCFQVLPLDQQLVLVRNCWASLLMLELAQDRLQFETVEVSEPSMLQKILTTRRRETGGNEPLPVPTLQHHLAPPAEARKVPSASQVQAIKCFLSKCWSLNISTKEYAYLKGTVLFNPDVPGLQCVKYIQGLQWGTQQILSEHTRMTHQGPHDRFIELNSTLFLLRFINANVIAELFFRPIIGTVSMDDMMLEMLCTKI
hgDAF12 agonist: H. glycines DAF-12 receptor agonists, primary screen, cell-based, luminescence, HEK293, GAL4 fusion, UAS-luciferase; HEK293 GAL4-hgDAF12 UAS-luciferase reporter, agonist luminescence; normalized to butyrate control; activation, % at 6.8 µM; 1.8% of 370,000 active; AID 687014, 2013;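 active means activation above a cutoff set at the mean of all screened compounds plus 3 SD, cut at about 10% in these data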
hcDAF12 agonist: H. contortus DAF-12 nuclear receptor activators, primary screen, cell-based, luminescence, HEK293, lit1-tk-luc reporter; HEK293 hcDAF-12 lit1-tk-luc reporter; 0% DMSO, 100% Δ7-dafachronic acid; activation, % at 6.8 µM; 1.4% of 370,000 active;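 active means activation above the mean of all tested compounds plus 3 SD, cut at about 5.5% in these data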
DAX1 inh-2: DAX1 (NR0B1) inhibitors on StAR promoter, primary screen, cell-based, luminescence, SF-1 (NR5A1), full-length DAX-1; HEK293T StAR-luciferase reporter, SF-1/DAX-1 repression relief; inhibition, % at 6.8 µM; 1.1% of 370,000 active; AID 652010, 2013;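 active means inhibition above the mean over all tested compounds plus 3 SD, cut at about 3.6% in these data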;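 further: higher inhibition means more luminescence from relief of DAX-1 repression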
hgDAF12 ag: H. glycines DAF-12 receptor agonists, confirmation, cell-based, luminescence, HEK293, GAL4-LBD fusion | shares compounds with hgDAF12 agonist | HEK293 GAL4-hgDAF12 luciferase reporter, agonist mode; percent of butyrate response | activation, % at 6.8 µM | 80% of 3,300 active;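 active means mean activation over triplicate wells above the hit cutoff derived from the earlier primary screen, cut at about 11% in these data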
LXR ag 2: LXR agonists, Gal4 luciferase reporter, confirmation, counter-screen for hgDAF-12 agonist project, cell-based, luminescence, HEK293, H. glycines campaign; shares compounds with hgDAF12 agonist; 3,300 tested, under 10 active; 24 h; AID 743051, 2013; activation, % at 6.8 µM;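 active means mean activation of the triplicate above a set limit carried over from the primary screen, none filed active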
Large screens that a line does not name were inactive (follow-up assays come after a bar, where shown). This is a sample that favours compounds with a hit; in the whole collection about 5.7% have one here.

COCCCNC(=O)CCCn1c(=O)c2ccccc2n(CC(=O)Nc2c(C)cc(C)cc2C)c1=O	none
COc1ccc(-c2cc(C(=O)N3CCCC3)no2)cc1	hgDAF12 agonist 13.6 | hgDAF12 ag inactive | LXR ag 2 inactive
Cc1cc(C(N)=O)c2ccccc2n1	none
O=C(COC(=O)c1cccc(-n2cnnn2)c1)c1ccc(F)cc1	none
CSCC(=O)Nc1nc(-c2ccc3c(c2)OCCO3)cs1	hgDAF12 agonist 17 | hgDAF12 ag 14 | LXR ag 2 inactive
CCCN1CCN(S(=O)(=O)c2c(C)[nH]c(C)c2C(=O)N2CCCCC2)CC1	none
Cc1ccc(-c2noc(CCCC(=O)NC3CCCCC3)n2)cc1	none
NNc1nc(-c2ccccc2Cl)nc2ccccc12	none
N#CCc1nc2ccccc2c(=O)[nH]1	none
COc1ccc(Nc2nc(N)c3ccccc3n2)c(OC)c1	DAX1 inh-1 4.8, hgDAF12 agonist 13 (no result: AHR act) | hgDAF12 ag 15 | LXR ag 2 inactive
COc1ccc(OCc2cc(C(=O)NC3Cc4ccccc4C3)no2)c(Cl)c1	hgDAF12 agonist 15 | hgDAF12 ag inactive | LXR ag 2 inactive
COc1ccccc1/C=C/CN1CCSCC1	hgDAF12 agonist 16 | hgDAF12 ag inactive | LXR ag 2 inactive
COc1ccc(CN2C(=O)c3cccc4cccc2c34)cc1F	none
C=CCn1c(-c2cc(OC)cc(OC)c2)n[nH]c1=S	none
CC1=C(C(=O)c2ccccc2)C(c2ccc(N3CCOCC3)cc2)NC(=O)N1 (stereo not given)	none
O=C(CNC(=O)c1ccc(-c2ccccc2)cc1)OCc1ccc(Br)cc1	hgDAF12 agonist 13 (no result: AHR act) | hgDAF12 ag inactive | LXR ag 2 inactive
Nc1cc2c(cc1Cl)-c1ccccc1C2=NO	hgDAF12 agonist 16 (no result: AHR act) | hgDAF12 ag inactive | LXR ag 2 inactive
COC(=O)C1CN(Cc2ccc(OC)cc2)CCS(=O)(=O)N1Cc1cn(CCOC(C)=O)nn1 (stereo not given)	none (no result: AHR act, DAX1 inh-1)
CCOC(=O)CC1c2nc3ccccc3cc2CN1C(=O)OCC (stereo not given)	none (no result: AHR act)
Cc1cccc2sc(NC(=O)C3CSC4(C)CCC(=O)N34)nc12 (stereo not given)	none
Cc1ccnc(NC(=S)NC(=O)/C=C/c2ccc(Cl)cc2)c1	none
CCN(CC)S(=O)(=O)c1ccc(NC(=S)NC(=O)CC(C)C)cc1	none
Cc1cc(C(=O)CN2C(=O)NC3(CCCCC3)C2=O)c(C)n1Cc1ccc2c(c1)OCO2	none
O=C(NNC(=O)C1CCCN(S(=O)(=O)c2cccc(F)c2)C1)C1CC1 (stereo not given)	none
COc1cc(SC)ccc1C(=O)Nc1ccc2ncccc2c1	ssDAF-12 act 2.4, hgDAF12 agonist 15.3 | hgDAF12 ag 16.9 | LXR ag 2 inactive
Cc1ccn2cc(-c3cccc(NC(=O)CCC(=O)O)c3)nc2c1	none
O=C(CC(=O)c1cccs1)c1ccncc1	hgDAF12 agonist 25, DAX1 inh-2 3.7 (no result: AHR act) | hgDAF12 ag inactive | LXR ag 2 inactive
CCCCOC(=O)Nc1ccc(N2CCOCC2)cc1	none
COc1ccccc1CC(=O)NC1CCCCCC1	hgDAF12 agonist 13 | hgDAF12 ag inactive | LXR ag 2 inactive
Cc1ccn2cc(-c3cccc(NS(C)(=O)=O)c3)nc2c1	hgDAF12 agonist 14 | hgDAF12 ag 11 | LXR ag 2 inactive
CN(C(=O)c1cccc(COc2ccc(Cl)cc2Cl)c1)c1ccccc1	hgDAF12 agonist 13 | hgDAF12 ag 13 | LXR ag 2 inactive
CSc1ccc(C2NC(=O)c3ccccc3N2)cc1 (stereo not given)	DAX1 inh-1 4.6, hgDAF12 agonist 15 | hgDAF12 ag 14 | LXR ag 2 inactive
COCCN(C(=O)CSc1nc(-c2ccccc2)cn1N)c1c(N)n(Cc2ccccc2)c(=O)[nH]c1=O	none
O=C1NC(=O)C(c2ccccc2)(C2CCCC2)N1 (stereo not given)	none (no result: AHR act)
COc1ccc(C2=NOC(CNC(N)=S)C2)cc1 (stereo not given)	DAX1 inh-1 4.5, hgDAF12 agonist 13.5 | hgDAF12 ag 15.5 | LXR ag 2 inactive
CN(Cc1ccc(F)cc1)C(=O)CN1C(=O)C2(OCCCO2)c2ccccc21	none (no result: AHR act, DAX1 inh-1)
CS(=O)(=O)c1ccc2nc(NC(=O)c3ccco3)sc2c1	hgDAF12 agonist 15.3 | hgDAF12 ag 14.1 | LXR ag 2 inactive
CCN(CC)c1ncnc2c1ncn2[C@H]1CN(Cc2ccc(-c3ccccc3)cc2)C[C@@H](CO)O1	none (no result: AHR act, DAX1 inh-1)
COc1ccc(NC(=O)Nc2nc3c(s2)CCCC3)cc1	hgDAF12 agonist 19.1 | hgDAF12 ag 15.8 | LXR ag 2 inactive
Cc1oc(-c2ccccc2)cc1C(=O)Nc1cccc(C(=O)O)c1	none
CCc1ccc(-c2cc(C(=O)N/N=C/c3c[nH]c4ccccc34)[nH]n2)cc1	AHR act 55, hgDAF12 agonist 18 | hgDAF12 ag inactive | LXR ag 2 inactive
O=C(COc1ccc(F)cc1)c1ccc2c(c1)CCCC2	hgDAF12 agonist 13.7 | hgDAF12 ag 13.3 | LXR ag 2 inactive
Nc1ccc2c(c1)Cc1cc(N)c(Cl)cc1-2	hgDAF12 agonist 15 (no result: AHR act) | hgDAF12 ag 12 | LXR ag 2 inactive
O=C1CN(C(=O)COC(=O)CCC(=O)c2ccc(F)cc2)c2ccccc2N1	none
Cc1occc1C(=O)Nc1ccc(OCc2ccccc2)cc1	hgDAF12 agonist 14.1, DAX1 inh-2 4.4 | hgDAF12 ag 18.6 | LXR ag 2 inactive
CCOC(=O)CSc1nc2cc3c(cc2cc1C#N)OCCO3	DAX1 inh-1 12, hgDAF12 agonist 17 | hgDAF12 ag 12 | LXR ag 2 inactive

Screening results from PubChem.
